Test results as given in PubChem BioAssay (NCI).
Values joined by “and” are separate entries in the source; they are usually repeats but may differ in a detail not shown here. Equal entries are not always repeated. This is part of a sample that, as a whole, favours compounds with a hit. Of some 83,000 tested, about 20% had one in any assay.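 Activity criterion: percent growth below 10, measured after cells in 96-well plates were exposed to a single compound concentration for 48 hours.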 Values without a mark were called inactive. Active and inactive are the calls of the source.

How the values were obtained:
Assay in all cases: NCI-60 one-dose screen, 48 h (100 = growth as untreated, 0 = no growth, -100 = all killed)
Settings in all cases: 10 µM unless noted
[1] = test system: T-47D breast
[2] = test system: BT-549 breast
[3] = test system: MDA-MB-435 melanoma
[4] = test system: SW-620 colon
[5] = test system: MCF7 breast
[6] = test system: HCT-116 colon
[7] = test system: HCC-2998 colon
[8] = test system: KM12 colon

| Compound | growth [1] | growth [2] | growth [3] | growth [4] | growth [5] | growth [6] | growth [7] | growth [8] |
| --- | --- | --- | --- | --- | --- | --- | --- | --- |
| Fc1ccc(NC(c2ccc(F)cc2)C2CCN(CCCCc3ccccc3)CC2)cc1 (stereo not drawn) | 22.4% | 61.1% | 43.8% | 12.7% | 5.18% (active) | -55.4% (active) | 16.3% | 29.9% |
| COc1ccccc1/C=C1\COc2ccc(O)cc2C1=O | 82.8% | 76.2% | 14.9% | 9.45% (active) | 12.8% | 42% | 113% | 16.6% |
| CCCCCCCCN(CCCCCCCC)CC(O)c1cc(Cl)ccc1OC (stereo not drawn) | 51% | 102% | 83.6% | 67.2% | 54.7% | 35.7% | 51.7% | 61.8% |
| [Cu+].[NH-][C@H]1C[N-]C(=O)[C@H]([C@H]2CCN=C(N)N2)[N-]C(=O)/C(=C\NC(N)=O)[N-]C(=O)[C@H](CNC(=O)C[C@@H](N)CCCN)[N-]C(=O)[C@H](CO)[N-]C1=O | 89.5% | 104% | 94.3% | 91.7% | 101% | 97.4% | 110% | 101% |
| O=C(c1cccc(Br)c1)N1CCN(c2ccnc3cc(Cl)ccc23)CC1 | 44.4% | 112% | 90.2% | 101% | 88.7% | 84.5% | 109% | 96.4% |
| COc1ccc(/C=N/NC(=O)CN2CCN(c3cc4c(cc3F)c(=O)c(C(=O)O)cn4C3CC3)CC2)cc1O | 96.6% | 107% | 107% | 102% | 92.6% | 93.4% | 99.2% | 102% |
| CC1=CC(C)(C)NC(=S)N1c1ccc(Cl)cc1 | 92.8% and 87.2% | 99.1% and 110% | 101% and 117% | 100% and 115% | 101% and 97.3% | 99.6% and 89% | 105% and 100% | 101% and 105% |
| Cc1cc(N2CCCCC2)nc(NCc2cc(Nc3ccnc4cc(Cl)ccc34)ccc2F)n1 | -60.6% (active) | 15.5% | -86.7% (active) | -19.2% (active) | -37.5% (active) | -62.8% (active) | -16% (active) | 7.38% (active) |
| O=C1C=C(Nc2ccccc2)c2ncccc2C1=O | -48.3% (active) | -94.4% (active) | -95.3% (active) | -70.6% (active) | -52.2% (active) | -87.9% (active) | -89.1% (active) | -67.3% (active) |
| COc1cc(/C=C(/c2ccccc2)[N+](=O)[O-])c(OC)c2c1OCO2 | -55.9% (active) | -84.4% (active) | -23% (active) | -40.5% (active) | -36.4% (active) | -86.4% (active) | -91% (active) | -50.8% (active) |
| COc1cc2ncnc(Nc3ccc(F)c(Cl)c3)c2cc1OCC(=O)N1CCCCC1 | 43.6% | 94.4% | 95.3% | 104% | 82.6% | 79.6% | 92.7% | 95.4% |
| CC/C(=C(/c1ccc(Cl)cc1)c1ccc(OCCN2CCOCC2)cc1)c1ccccc1 | 71.7% | 117% | 94.8% | 83.7% | 86.2% | 77.6% | 99.8% | 96.6% |
| N=c1ccccn1CCO | 103% | 113% | 113% | 114% | 102% | 100% | 94.6% | 112% |
| CC/C(=C(/c1ccc(O)cc1)c1ccc(OCCN2CCCCCC2)cc1)c1ccc(Cl)cc1 | 51.9% | 69.8% | 81.1% | 62.6% | 13% | -53% (active) | 28.8% | 38.2% |
| Nc1n[nH]c2cccc(C#Cc3cccc(NC(=O)c4ccc(N5CCOCC5)c(C(F)(F)F)c4)c3)c12 | -0.951% (active) | 14.2% | 19.2% | 21.5% | 25.6% | 2.84% (active) | 6.77% (active) | 21.4% |
| COC(=O)c1[nH]nc(OC)c1C1(C(C#N)c2nc3ccccc3s2)CCCc2ccccc21 (stereo not drawn) | 84.1% | 88.2% | 104% | 104% | 84.8% | 104% | 102% | 97% |
| CCN(CC)CCOc1ccccc1C | 98.3% | 102% | 106% | 107% | 100% | 98.3% | 107% | 107% |
| Cn1cc(-c2nonc2-c2cn(C)c3ccc(Br)cc23)c2ccccc21 | 23.6% | 34% | -20.3% (active) | 14.7% | 15.4% | 17.1% | 67.9% | 23.3% |
| COc1ccc2c(O)c(/C=C3\N=Nc4nc(C)ccc43)oc2c1CC1CCNCC1 | 89.5% | 60.4% | 42.7% | 38.9% | 67.3% | 35.3% | 78.1% | 38.2% |

| Compound | growth [1] | growth [2] | growth [3] | growth [4] | growth [5] | growth [6] | growth [7] | growth [8] |
| --- | --- | --- | --- | --- | --- | --- | --- | --- |
| O=C(/C=C/c1ccc([N+](=O)[O-])cc1)c1ccccc1 | 60.2% | 93.6% | 89.3% | 72.1% | 20.2% | 17% | 102% | 57% |
| Cc1cnc(C(=O)NNc2nc3sc4c(c3c(=O)[nH]2)C(C)CCC4)cn1 (stereo not drawn) | 30.4% | 39.5% | 31.4% | 35.3% | 13.9% | 22.5% | 11.1% | 17.5% |
| O=C(N=Nc1c(O)[nH]c2ccccc12)Nc1ccccc1Cl | 42% | 96.6% | 84.5% | 85.2% | 19.8% | 89.8% | 78.2% | 53.6% |
| Cc1c(CC(=O)OCCO)cc(-c2ccc(Cl)cc2)n1-c1ccccc1 | 72.3% | 109% | 98.7% | 104% | 93% | 102% | 118% | 99.1% |
| C#Cc1cc(C(=O)Nc2ccc(CN3CCN(C)CC3)c(C(F)(F)F)c2)ccc1C | 79% | 101% | 28.1% | 81.3% | 70.1% | 47.8% | 90.2% | 70.3% |
| O=c1cc(N/N=C/c2ccc(F)cc2)c2cc(Cl)ccc2[nH]1 | 68.5% | 93.6% | 78.6% | 101% | 84.6% | 84.1% | 85.1% | 108% |
| Nc1nc2c(s1)CCc1cn(S(=O)(=O)c3ccccc3)cc1-2 | 81.6% and 111% | 84% and 109% | 91.1% and 107% | 99.7% and 99.3% | 93.4% and 94.3% | 84.5% and 100% | 111% and 106% | 94.6% and 108% |
| Cc1ccc(S(=O)(=O)OC[C@@]2(C)CC[C@]3(C)CC[C@]4(C)C(=C3C2)C=C[C@@H]2[C@@]3(C)CCCNC(C)(C)[C@@H]3CC[C@]24C)cc1 | -57.7% (active) | 83.6% | -38.2% (active) | -85.8% (active) | -4.17% (active) | – | -29% (active) | – |
| CN1CCN(c2ccc(/C=C/C(=O)c3ccc(O)cc3)cc2)CC1 | 83.6% | 97.7% | 100% | 99.5% | 89.7% | 99.2% | 102% | 101% |
| COc1ccc(Cl)cc1Nc1nc(C(F)(F)F)ccc1C(=O)N/N=C/c1ccc(N(C)C)cc1 | 82.7% | 115% | 121% | 109% | 218% | 80.3% | 68.3% | 103% |
| CN1C(=O)/C(=C/c2ccc(C(=O)Nc3ncc(Cc4ccccc4Cl)s3)cc2)SC1=S | 63.4% | 69.5% | -18.5% (active) | 62% | 61.8% | – | 77.5% | 46.1% |
| Nc1nc2ccccc2c2c(=O)c3ccc(Cl)cc3sc12 | 53.9% | 94.3% | 101% | 76% | 29.9% | – | 114% | 87.5% |
| COc1cc2c(cc1OCCCOC1=C=C=C(c3ccc4c(c3)c3cc(-c5ccc(OCCCOc6cc7c(cc6OC)C(=O)N6CCC[C@H]6C=N7)cc5)ccc3n4S(=O)(=O)c3ccc(C)cc3)C=C1)N=C[C@@H]1CCCN1C2=O | 37.1% | 277% | 44.5% | 6.31% (active) | 23% | – | -43.2% (active) | 42.1% |
| FC(F)(F)Sc1ccc(/C=C/c2cc(/C=C/c3ccc(SC(F)(F)F)cc3)n(-c3ccccc3)n2)cc1 | 84.3% | 103% | 91.7% | 94.9% | 89% | – | 101% | 95.2% |
| CN1C(=O)N(C)C2(c3ccccc3)N(CC(=O)Nc3ccccc3O)C(=O)NC12c1ccccc1 (stereo not drawn) | 98.5% | 104% | 106% | 97.4% | 101% | – | 118% | 105% |
| OCCN1CCN(c2cc(-c3cccc(OC(F)(F)F)c3)nc3ccc(N4CCCC4)cc23)CC1 | 32.2% | 80.5% | 29.7% | 2.96% (active) | 17.5% | – | 22.9% | 23.4% |
| O=C(NNc1ccccc1)c1ccccc1 | 56.5% and 36.8% | 105% and 72.2% | 69.4% | 57.1% and 45.7% | 82.9% and 90.4% | – | 85.6% | 33.5% |
| O=C1/C(=C/c2ccccc2)CN(C(=O)C(Cl)Cl)C/C1=C\c1ccccc1 | 17.2% | -5.59% (active) | -50.2% (active) | -49% (active) | -39% (active) | – | -59.6% (active) | -61.8% (active) |
| Nc1n[nH]c2cccc(C#Cc3cccc(C(=O)Nc4ccc(CN5CCOCC5)c(C(F)(F)F)c4)c3)c12 | 6.17% (active) | 23.7% | 38.7% | 49.3% | 33.4% | – | 26.9% | 19% |
